Screens (PubChem BioAssay)
JMJD2A Tudor – blocks the human JMJD2A Tudor domain; O75164; AlphaScreen JMJD2A-Tudor / H3K4me3 peptide binding; Potency, µM (highest dose often 114 µM), hits mostly inhibitors; actives 4.4% (n = 390,000); AID 504339; further: nearly all actives have a fitted effect of over 50% in size
PI5P4K alpha inh – inhibitors of human PI5P4K alpha; P48426; PI5P4Kalpha enzyme, ADP-Glo luminescence, 60 min; hits give low values; max response, %; actives 1.2% (n = 330,000); AID 652105; active means max response of -50% or lower; inconclusive means between -30% and -50%; inactive means -30% or higher; further: value at the top dose of about 77 µM
Target sequence (P48426 whole entry, looked up): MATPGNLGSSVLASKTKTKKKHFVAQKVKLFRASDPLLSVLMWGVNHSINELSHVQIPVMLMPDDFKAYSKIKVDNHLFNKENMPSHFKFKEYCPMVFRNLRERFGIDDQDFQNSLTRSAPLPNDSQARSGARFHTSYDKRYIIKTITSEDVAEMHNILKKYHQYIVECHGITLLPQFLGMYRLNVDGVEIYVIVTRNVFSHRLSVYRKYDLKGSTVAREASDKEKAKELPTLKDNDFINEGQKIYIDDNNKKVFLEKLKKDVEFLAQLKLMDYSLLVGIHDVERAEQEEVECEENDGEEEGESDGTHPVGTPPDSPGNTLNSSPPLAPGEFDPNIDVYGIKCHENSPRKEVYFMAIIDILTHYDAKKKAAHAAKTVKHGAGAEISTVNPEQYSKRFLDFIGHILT
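Quantitative HTS of the MLSMR library against PI5P4Kalpha with substrate. ATP added last at 5 microM final; room temperature, 60 minutes. Remaining ATP depleted, ADP converted and read as luminescence.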
G9a inh – G9a (human) methyltransferase inhibition. Q96KQ7. Potency, µM (top dose mostly 102 µM), actives largely listed as inhibitors. actives 8.8% (n = 350,000). G9a H3K9 monomethylation, AlphaScreen, 2 h; further: nearly all actives have a fitted effect of over 75% in size
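Compounds were preincubated with 20 nM G9a for 15 min, after which biotinylated H3K9 peptide (500 nM) and SAM (20 uM) started a 2 h room-temperature reaction. Monomethylated product was quantified by antibody-based AlphaScreen chemiluminescence.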
L3MBTL1 block – inhibitors of human L3MBTL1; actives 0.66% (n = 230,000); AlphaScreen L3MBTL1–H3K9me1 peptide binding; Potency, µM (series often up to 57.1 µM), usual class: inhibitors; further: nearly all actives have a fitted effect of over 60% in size
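L3MBTL1 50 nM + b-AHA-H3(1-15)K9me1 75 nM, 30 min RT; compound added, 30 min RT; streptavidin donor/Ni-chelate acceptor beads 10 ug/mL each final, 30 min RT dark; AlphaScreen read.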
HP1b chromo inh – HP1-beta chromodomain-methylated histone interaction inhibition. P83916. AlphaScreen HP1-beta / biotin-H3K9me3 peptide binding. Potency, µM (highest dose often 114 µM), most hits filed as inhibitors. actives 0.56% (n = 390,000); further: nearly all actives have a fitted effect of over 70% in size
Target sequence (P83916 whole entry, looked up): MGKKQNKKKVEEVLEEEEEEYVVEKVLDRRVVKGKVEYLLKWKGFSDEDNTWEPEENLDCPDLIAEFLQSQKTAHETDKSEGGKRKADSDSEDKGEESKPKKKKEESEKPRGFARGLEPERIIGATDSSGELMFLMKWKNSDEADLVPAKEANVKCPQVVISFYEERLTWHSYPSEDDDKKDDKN
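AlphaScreen: HP1-beta (50 nM) preformed 30 min with biotin-H3(1-18)K9me3 peptide (50 nM) in PBS pH 7.4, 0.01% Tween-20. Compound added for 30 min at RT, then streptavidin donor/nickel chelate acceptor beads (10 ug/mL) for 30 min.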
BAZ2B block – BAZ2B (human) inhibition | AlphaScreen BAZ2B-H3K14Ac peptide displacement | Potency, µM (highest dose often 114 µM), actives largely listed as inhibitors | actives 4.4% (n = 360,000) | AID 504333 | Q9UIF8; further: nearly all actives have a fitted effect of over 60% in size
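Complex of BAZ2B and biotin-H3K14Ac (50 nM apiece) forms over 30 min at RT, then faces library compounds up to 110 uM for another 30 min; AlphaScreen beads added, 20 min dark incubation, luminescence read.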
Each line names hits and unclear results; the compound was inactive in the other large screens; ! = not active in a repeat. Sampled rows, rich in hits. Any-hit rate of the full collection: about 11%. Unless noted, the call rests on the fitted dose curve; in most records, active means well fitted inhibition curve with a large enough effect; inconclusive means small, poorly fitted or top-dose-only effect; inactive means no such curve, though single readings can be large or run the other way.

COc1ccc(CNC(=O)CN2C(=O)c3cccnc3Oc3ccc(C)cc32)cc1	none (no result: PI5P4K alpha inh, L3MBTL1 block)
CC1Sc2ccc(S(=O)(=O)CCC(=O)N3CCc4ccccc43)cc2NC1=O (configuration not stated)	JMJD2A Tudor 25.1µM (no result: L3MBTL1 block)
CCCCCn1c(CN2CC(C)OC(C)C2)nc2c1c(=O)n(C)c(=O)n2C (configuration not stated)	G9a inh 39.8µM
O=C(Cc1ccc(F)cc1)NCc1nc2cccnc2n1Cc1ccc(F)cc1	none (no result: PI5P4K alpha inh, L3MBTL1 block)
CCOCc1nnc(NC(=O)c2cc(OC)cc(OC)c2)s1	G9a inh 32µM
COC(=O)c1ccc(Oc2nc3c(c(=O)n(C)c(=O)n3C)n2Cc2ccc(Cl)c(Cl)c2)cc1	none (no result: PI5P4K alpha inh, L3MBTL1 block)
CN1C(=O)c2ccccc2Sc2ccc(NC(=O)N3CCN(c4cccc(Cl)c4)CC3)cc21	JMJD2A Tudor inconclusive, BAZ2B block inconclusive (no result: PI5P4K alpha inh, L3MBTL1 block)
CC1(C)SC2[C@@H](N=CN3CCCCCC3)C(=O)N2[C@H]1C(=O)O (some centres not stated)	none (no result: JMJD2A Tudor, PI5P4K alpha inh, L3MBTL1 block, HP1b chromo inh, BAZ2B block)
COc1ccc(NC2CCCN(C(=O)CCc3scnc3C)C2)cc1 (configuration not stated)	G9a inh inconclusive (no result: L3MBTL1 block)
CN(C)c1cccc(NC(=O)c2cccc3ccccc23)c1	JMJD2A Tudor 22µM, G9a inh 32µM, HP1b chromo inh 50µM, BAZ2B block 28µM (no result: L3MBTL1 block)
O=C(O)CCc1ccc(-c2ccccc2)n1-c1cccc(C(=O)O)c1	JMJD2A Tudor inconclusive, BAZ2B block inconclusive (no result: L3MBTL1 block)
CCCc1sc(C(=O)Nc2nnc(C3CC3)s2)cc1CC	G9a inh inconclusive
Cc1ccc2[nH]c(=O)c3cc(C(=O)N4CCN(c5ccccc5)CC4)sc3c2c1	none (no result: PI5P4K alpha inh, L3MBTL1 block)
COc1c(O)cc2c(c1O)C1OC(CO)C(O)C(O)C1OC2=O (configuration not stated)	none
COc1ccc(Cn2ccc3nc(C)c(C(=O)N4CCN(c5cc(C)ccc5C)CC4)cc3c2=O)cc1	BAZ2B block inconclusive (no result: PI5P4K alpha inh, L3MBTL1 block)
C/C(CC1CC2=C(CC1(C)C)C(C)(C)CCC2)=N\NC(N)=S (configuration not stated)	G9a inh 31.6µM, HP1b chromo inh inconclusive (no result: PI5P4K alpha inh, L3MBTL1 block)
CCC(C)c1ccc(S(=O)(=O)Nc2cccnc2)cc1 (configuration not stated)	G9a inh 50µM (no result: L3MBTL1 block)
C=CC[C@H]1CC(Cc2ccccc2)=C[C@H](CC=C)N1	JMJD2A Tudor inconclusive, G9a inh 45µM, HP1b chromo inh inconclusive
CC(=O)C1=C(O)C(=O)N(Cc2cccnc2)C1c1ccccc1Cl (configuration not stated)	none
Cc1cc(C)cc(NC(=S)NCc2cccn2C)c1	JMJD2A Tudor inconclusive, BAZ2B block 50.1µM (no result: PI5P4K alpha inh)
O=S(=O)(Nc1ccc(N2CCOCC2)cc1)c1ccc(F)cc1	G9a inh inconclusive
Cc1ccc(C)c(N2CCN(S(=O)(=O)c3cc(C(=O)Nc4ccccc4C(F)(F)F)ccc3F)CC2)c1	none (no result: PI5P4K alpha inh, L3MBTL1 block)
O=C(Cn1nc(N2CCN(c3ccccc3)CC2)ccc1=O)NCc1cccc(Cl)c1	JMJD2A Tudor inconclusive, G9a inh inconclusive (no result: PI5P4K alpha inh, L3MBTL1 block)
CN(C)c1ccc(/C=C2\C(=O)Nc3ccccc32)cc1	G9a inh 14.1µM (no result: JMJD2A Tudor, PI5P4K alpha inh, L3MBTL1 block, HP1b chromo inh, BAZ2B block)
COC(=O)c1ccc(CNCC(O)COc2ccc(-c3ccccc3)cc2)cc1 (configuration not stated)	none (no result: L3MBTL1 block)
COc1ccc(C2Nc3ccccc3C(=O)N2Cc2cccc3ccccc23)cc1COc1ccc(NC(C)=O)cc1 (configuration not stated)	JMJD2A Tudor 79µM (no result: PI5P4K alpha inh, G9a inh, L3MBTL1 block, HP1b chromo inh, BAZ2B block)
CCOC(=O)c1noc2nc(C)n(Cc3cccc(C#N)c3)c(=O)c12	none (no result: PI5P4K alpha inh, L3MBTL1 block)
CCCCCC[n+]1ccccc1/C=C/c1ccc(N(C)C)cc1	none (no result: JMJD2A Tudor, G9a inh, L3MBTL1 block, HP1b chromo inh, BAZ2B block)
CCOc1ccc(N2CC(C(=O)Nc3cccc(S(=O)(=O)N4CCCCC4)c3)CC2=O)cc1 (configuration not stated)	none (no result: L3MBTL1 block)
COc1ccc(C(=O)/C=C(\C)Nc2ccc(NC(C)=O)cc2)cc1	JMJD2A Tudor inconclusive, G9a inh 35.5µM, BAZ2B block 79.4µM (no result: PI5P4K alpha inh)
CCN(CC)c1ccc(NC(=O)CN2C(=O)c3cccnc3Sc3ccccc32)c(C)c1	G9a inh inconclusive (no result: PI5P4K alpha inh, L3MBTL1 block)
C=CCn1c(-c2cc(OC)c(OC)c(OC)c2)n[nH]c1=S	JMJD2A Tudor 6.31µM, G9a inh inconclusive (no result: PI5P4K alpha inh)
CC(C)CC(=O)NC(=S)Nc1cccc2nsnc12	G9a inh 35.5µM (no result: L3MBTL1 block)
CC(=NNC(=S)Nc1ccccc1)c1ccccn1	none (no result: JMJD2A Tudor, G9a inh, L3MBTL1 block, HP1b chromo inh, BAZ2B block)
COc1ccc(C2Nc3ccccc3C(=O)N2Cc2ccncc2)cc1COc1ccc(NC(C)=O)cc1 (configuration not stated)	JMJD2A Tudor 79µM (no result: PI5P4K alpha inh, G9a inh, L3MBTL1 block, HP1b chromo inh, BAZ2B block)
CN(C)CCSc1nc(N)c2c3c(sc2n1)CN(C)CC3	G9a inh 45µM
CCN(CC)C(=O)N1CCN(C)CC1	JMJD2A Tudor 56µM, G9a inh 14µM!, BAZ2B block inconclusive (no result: L3MBTL1 block)
Cc1ccc(C(=O)N/C(=C/c2ccc(Cl)cc2)C(=O)NCC2CCCO2)cc1 (configuration not stated)	none
Cc1cc(C)nc(SCc2n[nH]c(=S)n2C)n1	JMJD2A Tudor 39.8µM, G9a inh 7.08µM, L3MBTL1 block inconclusive
CCn1cnc2cc(NCc3nc4ccccc4n3Cc3ccccc3)ccc21	JMJD2A Tudor 45µM, G9a inh inconclusive, L3MBTL1 block inconclusive, BAZ2B block 40µM
COc1ccc(C2Nc3ccccc3C(=O)N2CC(C)(C)C)cc1COc1ccc(NC(C)=O)cc1 (configuration not stated)	JMJD2A Tudor 56µM (no result: PI5P4K alpha inh, G9a inh, L3MBTL1 block, HP1b chromo inh, BAZ2B block)
CCOC(=O)C1=C(C)OC(N)=C(C#N)C1c1ccc(OC)c(CSc2ccccn2)c1 (configuration not stated)	JMJD2A Tudor inconclusive, G9a inh 22µM, BAZ2B block inconclusive
Cc1ccc(/C=C/C(=O)O)cc1S(=O)(=O)N(C)CCO	PI5P4K alpha inh -64
CCn1c(=O)n(-c2ccc(C)c(F)c2)c(=O)c2sc3ccccc3c21	none (no result: PI5P4K alpha inh, L3MBTL1 block)
C1=C(CCNc2nnnn2-c2ccccc2)CCCC1	JMJD2A Tudor 50µM
